# The full ranking holds about 33,000 sequences; the median of “e-score” is about -0.053, and the highest 2% start at about 0.38. The full list was thinned out, with the highest values kept by preference.
# Molecular target: T1, SIX1 homeodomain (reference allele) (human, UniProt Q15475 108-198)
# T1 sequence: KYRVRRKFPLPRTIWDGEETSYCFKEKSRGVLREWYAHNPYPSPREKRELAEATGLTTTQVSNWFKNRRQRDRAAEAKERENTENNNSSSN
# Test: universal protein binding microarray; Universal all-10-mer PBM (8x60K, AMADID 030236), 300 nM GST-tagged protein, Alexa Fluor 488 anti-GST; buffer, salt, pH and temperature not stated (as in Berger); high values mean tight binding
# Settings: protein: ivt; tags: N-terminal GST; dsDNA, one strand shown
# Outline: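 Duplicate protein binding microarrays (universal 'all 10-mer', 8×60K format) were incubated with GST-tagged homeodomains at 300 nM final concentration. Binding was quantified as 8-mer E-scores with the Universal PBM Analysis Suite.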
row,Sequence,binding signal [E-score]
1,ATCATTAC,0.295 ± 0.0265
2,GCTCATCC,0.219 ± 0.00236
3,AGCCTATC,0.192 ± 0.0162
4,TATATCCA,0.335 ± 0.0312
5,AATGGTAT,0.381 ± 0.00619
6,ACCATATA,0.274 ± 0.008
7,ATGATCTG,0.355 ± 0.0221
8,CGTCTCAC,0.254 ± 0.0158
9,ATCCATAC,0.31 ± 0.0347
10,GTACGATA,0.338 ± 0.0355
11,ATTGGATA,0.297 ± 0.05
12,ACCTGAGA,0.158 ± 0.0127
13,AGGGATAT,0.45 ± 0.0188
14,CGAAGATC,0.202 ± 0.00878
15,CGACACCC,0.439 ± 0.0379
16,CCTATCAG,0.326 ± 0.00869
17,ATACCGGC,0.319 ± 0.00766
18,GATCAATA,0.291 ± 0.0232
19,AACGCATA,0.203 ± 0.0681
20,TATCAGGA,0.397 ± 0.00041
21,CGCGTATC,0.424 ± 0.00815
22,GGGTGTGA,0.158 ± 0.0496
23,ATATGTTC,0.334 ± 0.0471
24,TGACACCA,0.466 ± 0.0154
25,AATATCTC,0.274 ± 0.0766

row,Sequence,binding signal [E-score]
1,TACACGGA,0.173 ± 0.0418
2,AATACCAC,0.33 ± 0.0283
3,ATCATTTA,0.193 ± 0.0974
4,TAGTATAA,0.199 ± 0.033
5,CCGTATAC,0.36 ± 0.00586
6,ATACACGA,0.234 ± 0.00563
7,CAAGGGGA,0.165 ± 0.0484
8,GTATATTA,0.267 ± 0.0332
9,ATCCCTTC,0.303 ± 0.0125
10,CGATCTGA,0.30169 ± 0.000148
11,ACACCACA,0.328 ± 0.0113
12,ATACCTTG,0.335 ± 0.0223
13,ATCCGAAT,0.313 ± 0.0137
14,AATACTCA,0.255 ± 0.0524
15,GATCAAAC,0.193 ± 0.0111
16,AGGCGTAT,0.318 ± 0.00622
17,AAGTGATC,0.391 ± 0.00486
18,AGATCGGG,0.294 ± 0.0193
19,CGTATTTA,0.169 ± 0.0073
20,AATACCGG,0.273 ± 0.0276
21,TATCACAA,0.385 ± 0.049
22,AATATCCC,0.378 ± 0.0135
23,TAGATACA,0.25 ± 0.019
24,CGATCGTA,0.212 ± 0.0626
25,AAGTATCT,0.266 ± 0.102

row,Sequence,binding signal [E-score]
1,AGCCGGTA,0.169 ± 0.00673
2,ACACCTTC,0.219 ± 0.032
3,TACTACTA,0.195 ± 0.0204
4,GATCAGTA,0.347 ± 0.00373
5,CGATCATC,0.3167 ± 0.00296
6,CTTGTATC,0.266 ± 0.0293
7,CCTGATCC,0.387 ± 0.0469
8,CCTCTAGA,0.158 ± 0.0403
9,AGATCACC,0.317 ± 0.00333
10,GGATCCAA,0.41 ± 0.0258
11,ATCATGCG,0.24 ± 0.02
12,ATCCTGAC,0.228 ± 0.00948
13,TGGTATAA,0.287 ± 0.0507
14,CGATATAA,0.243 ± 0.0501
15,ATAGTATG,0.258 ± 0.00892
16,ACAGGTAT,0.312 ± 0.0224
17,CCATAGGG,0.162 ± 0.116
18,AGGTGTGA,0.204 ± 0.0237
19,ATCACCTA,0.232 ± 0.0325
20,ACTATCTC,0.209 ± 0.0851
21,ATATGGGG,0.4 ± 0.0352
22,GCGTTAGA,0.197 ± 0.00519
23,TATACCGA,0.339 ± 0.026
24,ATCGGGCC,0.188 ± 0.0382
25,ATCGCCTA,0.232 ± 0.0537

row,Sequence,binding signal [E-score]
1,AGGTGATA,0.418 ± 0.0434
2,ATATTAAC,0.156 ± 0.0934
3,CTGGGGTC,0.164 ± 0.0399
4,CTCGATCC,0.325 ± 0.0557
5,CGCATCGA,0.208 ± 0.103
6,CATATCGA,0.417 ± 0.00575
7,AGGATACT,0.364 ± 0.0424
8,ATATGATA,0.443 ± 0.0314
9,AACAGATC,0.2 ± 0.0405
10,CTGGATTA,0.177 ± 0.0302
11,ATATACGC,0.244 ± 0.0546
12,ACGCTATC,0.296 ± 0.0306
13,CATATTAA,0.175 ± 0.121
14,ACTATACC,0.294 ± 0.0358
15,AATACCGA,0.321 ± 0.0139
16,CGATACTC,0.45435 ± 0.000368
17,ATCGGATG,0.252 ± 0.00376
18,GATACCTA,0.472 ± 0.0087
19,ATCGTGGG,0.163 ± 0.0327
20,AGATATCA,0.451 ± 0.0439
21,ACGCGATA,0.316 ± 0.0166
22,ACACCTGT,0.277 ± 0.00124
23,ATCTGGGA,0.196 ± 0.00724
24,AGATATGC,0.353 ± 0.0369
25,CTATATAG,0.182 ± 0.0165

row,Sequence,binding signal [E-score]
1,GGGATCAA,0.386 ± 0.0187
2,TAGAGATA,0.268 ± 0.0459
3,ATCGATAC,0.446 ± 0.0107
4,CTGAAACC,0.155 ± 0.0131
5,AGAGTATC,0.465 ± 0.0179
6,ACCTGATA,0.401 ± 0.0362
7,CACTGAGA,0.188 ± 0.00306
8,AGTATACC,0.389 ± 0.0206
9,ATACGGTA,0.405 ± 0.0105
10,ATCGGACA,0.237 ± 0.0182
11,CGGATACA,0.446 ± 0.0132
12,AATATACA,0.222 ± 0.0386
13,AGATAACG,0.191 ± 0.042
14,ATCTACTC,0.297 ± 0.0368
15,TAATATTA,0.161 ± 0.0729
16,AGACCGGA,0.157 ± 0.0691
17,AGCTGATC,0.3159 ± 0.00281
18,GATTGATA,0.381 ± 0.046
19,CGGATCTA,0.318 ± 0.04
20,AGAACACC,0.179 ± 0.0208
21,GATCGGCA,0.211 ± 0.0237
22,GATACAGA,0.268 ± 0.0783
23,CTATCAGA,0.271 ± 0.0216
24,AGTATACT,0.219 ± 0.0526
25,ACTGATAG,0.315 ± 0.0253

row,Sequence,binding signal [E-score]
1,CTGATAGC,0.319 ± 0.0368
2,CCGGATAA,0.299 ± 0.0306
3,CGGACACC,0.3658 ± 0.00136
4,GATACACC,0.469 ± 0.00523
5,ATACGATC,0.388 ± 0.00595
6,ATCAACCC,0.3364 ± 0.0021
7,TAGGATGA,0.199 ± 0.0352
8,CCGTATCA,0.486 ± 0.00556
9,ATCGAGCG,0.156 ± 0.0113
10,ATACTACC,0.23 ± 0.0327
11,CTTCGATC,0.152 ± 0.112
12,AGGCGATA,0.357 ± 0.00753
13,ACGTATAA,0.268 ± 0.0722
14,GATCGCAA,0.242 ± 0.0198
15,AGGTTTAT,0.199 ± 0.0561
16,ATCAATTA,0.229 ± 0.0261
17,ATAAGCAG,0.173 ± 0.00802
18,ATATCGAG,0.335 ± 0.0302
19,AGACACCT,0.287 ± 0.0126
20,CGGGGATC,0.396 ± 0.0226
21,ATCATAAG,0.286 ± 0.0333
22,CTATACCC,0.369 ± 0.00624
23,ATCGGGGG,0.223 ± 0.00524
24,ATACTAGC,0.245 ± 0.0797
25,ACATCGCA,0.152 ± 0.012

row,Sequence,binding signal [E-score]
1,CGGATTGC,0.23 ± 0.0242
2,ATTTAATA,0.164 ± 0.0598
3,GATAATAC,0.406 ± 0.0398
4,ATACGCGG,0.182 ± 0.0649
5,ATATATCC,0.438 ± 0.0246
6,TATACGGA,0.28 ± 0.0266
7,CATCGGGA,0.164 ± 0.0507
8,AGCTATAT,0.2 ± 0.0474
9,ATCCCATC,0.297 ± 0.0291
10,ACAGATAC,0.341 ± 0.00624
11,GGGGGATA,0.4424 ± 0.00147
12,AAGGGTGA,0.21 ± 0.0127
13,ACCGGAGA,0.201 ± 0.00786
14,ATCATATC,0.425 ± 0.033
15,ATGATCAT,0.246 ± 0.029
16,ATTTGATA,0.397 ± 0.0881
17,AGGATATA,0.346 ± 0.0479
18,GACACCAC,0.439 ± 0.0198
19,ATACATAG,0.177 ± 0.0401
20,TCTACCCA,0.221 ± 0.0189
21,CAGATACG,0.334 ± 0.0281
22,GATACCGC,0.461 ± 0.0131
